# TEAD-YAP block = TEAD-YAP interaction inhibition; HEK-TIYL cells, TEAD-Gal4/YAP UAS-luciferase luminescence; inhibition, % at 9.12 µM; actives 1.4% (n = 640,000); in the data active means inhibition above about 32%;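 further: 0% = median of test compound wells and 100% = reference inhibitor wells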
# FBW7 act = human FBW7 E3 ligase activation, primary screen. Q969H0. AlphaScreen FBW7–phospho-cyclin E peptide binding, activator screen. normalized activity (activation), % at 26.1 µM. actives 0.13% (n = 650,000). AID 1259310; in the data active means normalized activity above about 1.9%;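 further: purified mutant Fbw7 with reduced substrate affinity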
# MITF inh = blocks human microphthalmia-associated transcription factor | AlphaScreen MITF homodimerization, bead proximity signal | O75030 | inhibition, % at 2.6 µM | actives 0.91% (n = 650,000); in the data active means inhibition above about 50%;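 further: 0% = vehicle wells with protein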
# Target sequence (O75030 whole entry, looked up): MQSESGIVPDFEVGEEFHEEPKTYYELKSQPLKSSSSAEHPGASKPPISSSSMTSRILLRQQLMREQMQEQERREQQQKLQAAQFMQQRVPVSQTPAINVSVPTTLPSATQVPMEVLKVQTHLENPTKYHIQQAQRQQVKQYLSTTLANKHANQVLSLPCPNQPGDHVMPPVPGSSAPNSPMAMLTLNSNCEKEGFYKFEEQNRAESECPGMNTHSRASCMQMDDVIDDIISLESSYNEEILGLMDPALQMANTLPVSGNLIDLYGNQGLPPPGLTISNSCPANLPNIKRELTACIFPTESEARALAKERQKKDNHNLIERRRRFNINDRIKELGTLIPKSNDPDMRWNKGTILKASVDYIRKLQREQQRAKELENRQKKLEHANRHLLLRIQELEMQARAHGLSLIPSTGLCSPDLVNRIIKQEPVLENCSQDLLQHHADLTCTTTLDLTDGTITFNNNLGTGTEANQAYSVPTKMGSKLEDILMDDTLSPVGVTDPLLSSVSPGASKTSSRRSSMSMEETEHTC
# GPR151 ag = activates the human receptor GPR151; Q8TDV0; PathHunter beta-arrestin GPR151 cells, luminescence; activation, % at 11.2 µM; actives 1% (n = 650,000); in the data active means activation above about 4.9%;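 further: 0% = median of compound wells and 100% = cells with positive control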
# GPR151 confirm = human GPR151 activation, confirmation screen. activation, % at 11.2 µM. GPR151 PathHunter beta-arrestin cells, luminescence, 90 min; % of EA-reagent control over plate median. AID 1508609. shares compounds with GPR151 ag. 6,700 tested, under 10 active;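 active means mean percent activation across replicates above the confirmation screen cutoff of 4.91%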
# GPR119 ag = activates human GPR119 in a GPR151 counter-screen; shares compounds with GPR151 ag; GPR119 PathHunter beta-arrestin cells, luminescence, 90 min; 0 = compound-well median, 100 = enzyme-acceptor control; activation, % at 11.2 µM; actives 0.3% (n = 6,700); AID 1508611;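 active means mean percent activation in the counterscreen above 29.09%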;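 further: counterscreen on off-target GPR119 to flag nonselective hits from the GPR151 activator screen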
# * hit, by the source's call; . = no result given; ! = a repeat was not active. Compounds with a hit are over-represented: about 3.5% of the library has one in this group of screens.
SMILES,TEAD-YAP block,FBW7 act,MITF inh,GPR151 ag,GPR151 confirm,GPR119 ag
C=CCN1C(=O)c2oc3ccccc3c(=O)c2C1c1ccc(O)c(OC)c1 (stereo not given),-4,0,2,1,.,.
Cc1nnc(NC(=O)C(C)N2CCN(C)CC2)s1 (stereo not given),4,0,-3,1,.,.
Cc1ccccc1C(=O)NCc1nc(-c2ccccc2)no1,1,0,2,6.9*,-1,-12
O=C1N[C@@H](Cc2c[nH]c3ccccc23)C(=O)N2CCN(C(=O)Oc3ccc(F)cc3)C[C@H]12,-11,0,-18,14*,0,26
CCCOc1cc2oc(=O)cc(C)c2cc1Cl,-10,0,8,5.4*,0,-5
COc1cccc(CNC(=O)C(NS(=O)(=O)c2cccc3nsnc23)C(C)C)c1 (stereo not given),4,0,1,7.1*,0,1
CCOc1ccc(N2CC(C(=O)Nc3ccc(Br)cc3CC)CC2=O)cc1 (stereo not given),0,0,4,4.9*,0,9
Nc1nc(-c2ccco2)nc(-c2ccco2)n1,-2,0,-3,-1,.,.
COc1ccc2c(c1)OC[C@@H](Cc1ccc(OC)c(OC)c1)[C@@H]2O,-3,0,-13,5.0*!,0,-1
CSCCOC(=O)C1=C(C)NC(=O)NC1c1cccc(OCc2ccccc2)c1 (stereo not given),-25,0,4,0,.,.
COc1ccc(C(=O)Cc2ccc(OC)c(OC)c2)c(OC)c1,-2,0,-5,4,.,.
COc1nc(Nc2cccc(C)c2)nc(N2CCCCC2)n1,-7,0,14,0,.,.
Oc1ccc(CCNc2ccnc(N3CCN(c4ccccn4)CC3)n2)cc1,6,0,-7,6.2*,0,-2
Cc1cc(Nc2ccc(N3CCOCC3)cc2)nc(Nc2ccncc2)n1,-2,0,14,-1,.,.
CCN(CC)C(=O)C1CCCN(c2nc3ncnc(Nc4ccc(Oc5ccccc5)cc4)c3[nH]2)C1 (stereo not given),6,0,7,5.8*,1,7
CCN(CC)C(=O)C1CCCN(c2nc3ncnc(Nc4ccc(NC(C)=O)cc4)c3[nH]2)C1 (stereo not given),12,0,3,0,.,.
Cc1ccc2c(c1)-c1c(cnn1CC(=O)NCCN(C)C)CO2,-1,0,0,11*,0,5
O=C1N[C@@H](Cc2c[nH]c3ccccc23)C(=O)N2CCN(C(=O)c3ccc(F)cc3)C[C@H]12,-2,0,16,6.4*,1,8
Cn1cccc1C(CNS(=O)(=O)c1cc(F)ccc1F)N1CCCC1 (stereo not given),-4,0,-9,-1,.,.
Cc1ccc(N2CC(C(=O)O)CC2=O)c(C)c1 (stereo not given),9,0,-6,0,.,.
COc1ccccc1NC(=O)[C@H]1O[C@@H]2OC(C)(C)O[C@@H]2[C@H]2OC(C)(C)O[C@H]21,8,0,-5,6.9*,2,10
C=CCSc1ncnc2sc(C)c(C)c12,0,0,6,5.3*,0,5
CCOc1ccc(/C=N/NC(=O)c2ccccc2C)cc1,-21,0,15,-1,.,.
CCN(CC)C(=O)C1CCCN1S(=O)(=O)c1cccc2nsnc12 (stereo not given),-1,0,11,2,.,.
COc1ccc(C(=O)N2CCN3C(=O)[C@H](Cc4ccc(Cl)cc4)NC(=O)[C@H]3C2)cc1,-2,0,-14,-1,.,.
SMILES,TEAD-YAP block,FBW7 act,MITF inh,GPR151 ag,GPR151 confirm,GPR119 ag
COc1ccc(CCNc2ncnc3nc(-c4cccc(N)c4)[nH]c23)cc1,6,0,7,5.2*,1,3
COCCNC(=O)CN(c1cc(Cl)ccc1C)S(C)(=O)=O,3,1,17,2,.,.
COCCn1c(C)cc2c(c1=O)C(c1ccc(Cl)cc1Cl)C(C(=O)OC)=C(N)O2 (stereo not given),0,0,10,7.1*,1,-6
COc1ccccc1NC(=O)C1OC2OC(C)(C)OC2C2OC(C)(C)OC12 (stereo not given),-3,0,-5,-1,.,.
CCOc1cc(C2C(C(=O)OC)=CN(C(C)C)C=C2C(=O)OC)cc(Br)c1O,6,0,7,7.2*,1,-1
COC(=O)Cn1cc(/C=C(/C#N)C(=O)Nc2ccccc2)c2ccccc21,2,0,2,0,.,.
COc1ccc2c(c1)NC(=O)CC(C)(C)O2,2,0,1,0,.,.
O=C(NC1CCN(C(=O)NCc2ccccc2)CC1)c1cccc(F)c1,-3,0,-1,5.6*,0,-6
CCN(CC)C(=O)C1CCCN(c2nc(Nc3ccc(NC(C)=O)cc3)nc(N(CC)CC)n2)C1 (stereo not given),5,0,2,-2,.,.
Cc1ccc2c(c1)-c1c(cnn1CC(=O)N(C)c1ccccc1C)CO2,13,0,2,7.1*,0,-4
CC1=C(C)/C(=N/OC(=O)c2ccc(C)cc2)C=CC1=O,-2,0,2,7.0*,0,12
Cc1cc(C)cc(NS(=O)(=O)c2ccc(-c3cc(C)no3)cc2)c1,58*,0,-11,8.2*,1,-6
O=C(N/N=C/c1ccc(O)cc1O)C1CC1c1ccccc1 (stereo not given),5,0,5,-1,.,.
COc1ccc(-c2nn[nH]n2)cc1,-1,0,-9,-1,.,.
Cc1nc(N(C)c2ccc(C(C)C)cc2)c2c(C)c(C(=O)Nc3ccc(Oc4ccccc4)cc3)sc2n1,-2,1,11,7.8*,1,6
O=C(NCCN1CCNCC1)c1c(O)c2c([nH]c1=O)CCCC2,7,0,3,2,.,.
Cc1nnc(NC(=O)C(C)N2CCCC2)s1 (stereo not given),-3,0,43,14*,1,10
COc1ccc(C(=O)Nc2nnc(C(C)C)s2)cc1[N+](=O)[O-],-5,0,-1,1,.,.
COCCNC(=O)Cn1nnc2ccccc2c1=O,0,0,-2,1,.,.
N#CC1=C(N)OC(c2ccccc2)=C(n2cnc([N+](=O)[O-])c2)C1c1cccnc1 (stereo not given),2,0,-5,8.2*,-1,-4
CCCOc1ccc(/C(O)=C2/C(=O)C(=O)N(CCCN(C)C)C2c2ccc(F)cc2)c(C)c1 (stereo not given),2,0,-4,5.3*,-1,0

# Source: PubChem
